# Values joined by “and” are separate entries in the source; they are usually repeats but may differ in a detail not shown here. Identical values can stand only once. Like-named read-outs stand apart in the source and are kept apart here.
# Columns and labels:
# EPHB6 = settings: concentration: 1 μM, replicates: in singlicate, n = 1
# ERBB2 = settings: concentration: 1 μM, replicates: in singlicate, n = 1
# ERBB3 = settings: concentration: 1 μM, replicates: in singlicate, n = 1
# ERBB4 = settings: concentration: 1 μM, replicates: in singlicate, n = 1
# ERK1 = system: T1, ERK1; settings: concentration: 1 μM, replicates: in singlicate, n = 1
# T1 construct: gene MAPK3
# ERK2 = system: T2, ERK2; settings: concentration: 1 μM, replicates: in singlicate; n = 1
# T2 construct: gene MAPK1
# ERK3 = system: T3, ERK3; settings: concentration: 1 μM, replicates: in singlicate, n = 1
# T3 construct: gene MAPK6
# ERK4 = system: T4, ERK4; settings: concentration: 1 μM, replicates: in singlicate, n = 1
# T4 construct: gene MAPK4
# ERK5 = system: T5, ERK5; settings: concentration: 1 μM, replicates: in singlicate; n = 1
# T5 construct: gene MAPK7
# ERK8 = system: T6, ERK8; settings: concentration: 1 μM, replicates: in singlicate, n = 1
# T6 construct: gene MAPK15
# ERN1 = settings: concentration: 1 μM, replicates: in singlicate, n = 1
# FAK = system: T7, FAK; settings: concentration: 1 μM, replicates: in singlicate, n = 1
# T7 construct: gene PTK2
# FER = settings: concentration: 1 μM, replicates: in singlicate, n = 1
# FES = settings: concentration: 1 μM, replicates: in singlicate, n = 1
# FGFR1 = settings: concentration: 1 μM, replicates: in singlicate, n = 1
# FGFR2 = settings: concentration: 1 μM, replicates: in singlicate, n = 1
# FGFR3 = settings: concentration: 1 μM, replicates: in singlicate, n = 1
# FGFR4 = settings: concentration: 1 μM, replicates: in singlicate, n = 1
# FGR = settings: concentration: 1 μM, replicates: in singlicate, n = 1
# FLT1 = settings: concentration: 1 μM, replicates: in singlicate, n = 1
# 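Further: KINOMEscan kinase panel screen.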
compound,measurement,setting,value
CCc1ccnc(/C=C/c2n[nH]c3cc(Sc4ccccc4C(=O)NC)ccc23)c1,%Inh,EPHB6,35%
same,%Inh,ERBB2,2%
same,%Inh,ERBB3,0%
same,%Inh,ERBB4,21%
same,%Inh,ERK1,0%
same,%Inh,ERK2,5%
same,%Inh,ERK3,0%
same,%Inh,ERK4,9%
same,%Inh,ERK5,0%
same,%Inh,ERK8,0%
same,%Inh,ERN1,0%
same,%Inh,FAK,14%
same,%Inh,FER,0%
same,%Inh,FES,0%
same,%Inh,FGFR1,84%
same,%Inh,FGFR2,87%
same,%Inh,FGFR3,83%
same,%Inh,FGFR4,11%
same,%Inh,FGR,86%
same,%Inh,FLT1,100%
COc1ccc(CNC(=O)NC2CCN(c3ccnc(Nc4ccc(OC)cc4)n3)C2)cc1 (stereo not drawn) [GSK1379727],%Inh,EPHB6,26%
same,%Inh,ERBB2,39%
same,%Inh,ERBB3,10%
same,%Inh,ERBB4,2%
same,%Inh,ERK1,0%
same,%Inh,ERK2,0%
same,%Inh,ERK3,0%
same,%Inh,ERK4,20%
same,%Inh,ERK5,0%
same,%Inh,ERK8,0%
same,%Inh,ERN1,0%
same,%Inh,FAK,0%
same,%Inh,FER,8%
same,%Inh,FES,1%
same,%Inh,FGFR1,0%
same,%Inh,FGFR2,7%
same,%Inh,FGFR3,18%
same,%Inh,FGFR4,0%
same,%Inh,FGR,26%
same,%Inh,FLT1,5%
c1ccc(-c2n[nH]cc2-c2ccnc3ccccc23)nc1 [GW271431],%Inh,EPHB6,10%
same,%Inh,ERBB2,9%
same,%Inh,ERBB3,0%
same,%Inh,ERBB4,25%
same,%Inh,ERK1,0%
same,%Inh,ERK2,6%
same,%Inh,ERK3,10%
same,%Inh,ERK4,11%
same,%Inh,ERK5,0%
same,%Inh,ERK8,0%
same,%Inh,ERN1,0%
same,%Inh,FAK,0%
same,%Inh,FER,31%
same,%Inh,FES,0%
same,%Inh,FGFR1,6%
same,%Inh,FGFR2,0%
same,%Inh,FGFR3,13%
same,%Inh,FGFR4,11%
same,%Inh,FGR,26%
same,%Inh,FLT1,47%
CN(C1=C(c2ccccc2)C(=O)NC1=O)c1ccccc1 [SB-334860],%Inh,EPHB6,20%
same,%Inh,ERBB2,29%
same,%Inh,ERBB3,0%
same,%Inh,ERBB4,33%
same,%Inh,ERK1,1%
same,%Inh,ERK2,13%
same,%Inh,ERK3,1%
same,%Inh,ERK4,44%
same,%Inh,ERK5,0%
same,%Inh,ERK8,0%
same,%Inh,ERN1,20%
same,%Inh,FAK,0%
same,%Inh,FER,19%
same,%Inh,FES,0%
same,%Inh,FGFR1,0%
same,%Inh,FGFR2,0%
same,%Inh,FGFR3,24%
same,%Inh,FGFR4,18%
same,%Inh,FGR,17%
same,%Inh,FLT1,0%
O=C(Nc1n[nH]c2cc(-c3cccc(F)c3)ccc12)C1CC1 [SB-735464],%Inh,EPHB6,14%
same,%Inh,ERBB2,21%
same,%Inh,ERBB3,0%
same,%Inh,ERBB4,7%
same,%Inh,ERK1,0%
same,%Inh,ERK2,0%
same,%Inh,ERK3,0%
same,%Inh,ERK4,0%
same,%Inh,ERK5,8%
same,%Inh,ERK8,32%
same,%Inh,ERN1,12%
same,%Inh,FAK,3%
same,%Inh,FER,1%
same,%Inh,FES,34%
same,%Inh,FGFR1,0%
same,%Inh,FGFR2,0%
same,%Inh,FGFR3,0%
same,%Inh,FGFR4,0%
same,%Inh,FGR,33%
same,%Inh,FLT1,0%
COC(=O)Nc1nc2cc(Oc3ccc(NC(=O)Nc4cc(F)ccc4F)cc3)ccc2[nH]1.Cl [GW701424],%Inh,EPHB6,5%
same,%Inh,ERBB2,43%
same,%Inh,ERBB3,26%
same,%Inh,ERBB4,27%
same,%Inh,ERK1,0%
same,%Inh,ERK2,3%
same,%Inh,ERK3,8%
same,%Inh,ERK4,0%
same,%Inh,ERK5,0%
same,%Inh,ERK8,0%
same,%Inh,ERN1,0%
same,%Inh,FAK,0%
same,%Inh,FER,0%
same,%Inh,FES,0%
same,%Inh,FGFR1,0%
same,%Inh,FGFR2,0%
same,%Inh,FGFR3,19%
same,%Inh,FGFR4,6%
same,%Inh,FGR,9%
same,%Inh,FLT1,99%
NCCNS(=O)(=O)c1ccc(-c2ccnc3[nH]ccc23)cc1 [GSK977617],%Inh,EPHB6; 1 µM,13% and 24%
same,%Inh,ERBB2; 1 µM,37% and 0%
same,%Inh,ERBB3; 1 µM,3% and 0%
same,%Inh,ERBB4; 1 µM,47% and 0%
same,%Inh,ERK1; 1 µM,8% and 0%
same,%Inh,ERK2,0%
same,%Inh,ERK3; 1 µM,12% and 17%
same,%Inh,ERK4; 1 µM,3% and 25%
same,%Inh,ERK5,0%
same,%Inh,ERK8; 1 µM,46% and 17%
same,%Inh,ERN1; 1 µM,31% and 6%
same,%Inh,FAK; 1 µM,5% and 0%
same,%Inh,FER; 1 µM,53% and 22%
same,%Inh,FES; 1 µM,11% and 0%
same,%Inh,FGFR1; 1 µM,57% and 38%
same,%Inh,FGFR2; 1 µM,6% and 0%
same,%Inh,FGFR3; 1 µM,6% and 10%
same,%Inh,FGFR4; 1 µM,11% and 6%
same,%Inh,FGR; 1 µM,31% and 11%
same,%Inh,FLT1; 1 µM,60% and 33%
Cn1cc(-c2ccc3c(c2)CCN3C(=O)Cc2ccccc2Cl)c2c(N)ncnc21 [GSK2608885],%Inh,EPHB6,98.3%
same,%Inh,ERBB2,97.2%
same,%Inh,ERBB3,86%
same,%Inh,ERBB4,98.9%
same,%Inh,ERK1,0%
same,%Inh,ERK2,0%
same,%Inh,ERK3,0%
same,%Inh,ERK4,23%
same,%Inh,ERK5,47%
same,%Inh,ERK8,0%
same,%Inh,ERN1,37%
same,%Inh,FAK,42%
same,%Inh,FER,64%
same,%Inh,FES,22%
same,%Inh,FGFR1,59%
same,%Inh,FGFR2,82%
same,%Inh,FGFR3,43%
same,%Inh,FGFR4,15%
same,%Inh,FGR,99%
same,%Inh,FLT1,98.8%
CC(C)(C)n1cnc2c(N)ncnc21 [SKF-97359],%Inh,EPHB6,0%
same,%Inh,ERBB2,37%
same,%Inh,ERBB3,17%
same,%Inh,ERBB4,22%
same,%Inh,ERK1,0%
same,%Inh,ERK2,0%
same,%Inh,ERK3,10%
same,%Inh,ERK4,15%
same,%Inh,ERK5,4%
same,%Inh,ERK8,8%
same,%Inh,ERN1,0%
same,%Inh,FAK,0%
same,%Inh,FER,45%
same,%Inh,FES,0%
same,%Inh,FGFR1,0%
same,%Inh,FGFR2,0%
same,%Inh,FGFR3,0%
same,%Inh,FGFR4,0%
same,%Inh,FGR,8%
same,%Inh,FLT1,7%

# — article PMC5540273 (PLoS ONE, 2017)
